Screen size: about 350,000 compounds; about 9,900 (2.8%) were called active. Not shown: some 15% with an inconclusive outcome. The call rests on the fitted dose curve; in most records, active means well fitted activation curve with a large enough effect; inconclusive means small, poorly fitted or top-dose-only effect; inactive means no such curve, though single readings can be large or run the other way. The entries come from a sample that favours actives as a whole. A call without a number means that no potency is given here.
Potency means the concentration at half of the fitted maximal effect.

The nature of the assay: A quantitative high throughput screen for small molecules that induce DNA re-replication in MCF 10a normal breast cells. Further: nearly all actives have a fitted effect of over 50% in size. As to conditions: MCF 10A DNA re-replication, Hoechst nuclear intensity, 48 h; series mostly up to 46.1 µM.
As for `NCCN1CCN2C(=O)CN(C(=O)c3ccccc3)CC12` (configuration not stated), the Potency entry was “inactive”.
The same measure for `Cc1cc(N2CCCC2)ccc1NC(=O)COc1ccc(Cl)cc1`: “inactive”; for `O=C(c1[nH]ncc1-c1ccc(Cl)cc1)C1CO1` (configuration not stated): 3.66 µM (active).
The same measure for `O=C(COc1ccccc1F)Nc1nc(-c2ccccn2)cs1`: “inactive”.
On to `O=C(Nc1ccccc1N1CCCC1)c1ccc2ccccc2c1`, for which the Potency result was “inactive”.
The same measure for `COc1ccc(-c2nn(-c3ccccc3)cc2/C=N/Nc2ccccn2)cc1OC`: 23.1 µM (active); for `CCN1C[C@@H]2[C@@H]3C(=O)N(C)C(=O)[C@@H]3[C@](C)(C1=O)N2C(=O)c1ccccc1`: “inactive”.
As for `CCN(CC)S(=O)(=O)c1ccc(NC(=O)c2cccnc2Cl)c(NC(=O)c2cccnc2Cl)c1`, the Potency was 18.4 µM (active).
The same measure for `Cc1ccccc1-n1c(C)cc(/C=N/NC(=O)c2ccc(CN3CCOCC3)cc2)c1C`: “inactive”.
As to `C=C(C)CNc1cc(S(=O)(=O)N2CCOCC2)ccc1Oc1ccccc1`, the Potency entry is “inactive”.
Take `CCc1nnc(NC(=O)c2cc(S(=O)(=O)N3CCN(CC)CC3)ccc2Cl)s1`: the Potency entry was “inactive”.
The same measure for `Cc1cccc(NC(=O)c2sc3nc4c(c(-c5ccco5)c3c2N)CCC4)c1`: 13 µM (active).
The same measure for `O=C(NCCc1ccco1)c1ccc(OCc2cn3ccccc3n2)cc1`: “inactive”; for `CCC1=Nc2cc(C(=O)NCCCN3CCOCC3)ccc2Sc2ccc(Br)cc21`: “inactive”; for `CN(c1ccccc1)S(=O)(=O)c1ccc(C(=O)N2CCN(c3ccccc3Cl)CC2)cc1`: “inactive”.
Take `Cc1csc(NC(=O)c2ccc(-c3ccc(Cl)cc3Cl)o2)n1`: the Potency was 18.4 µM (active).
Regarding `O=C(Nc1cccc2ncccc12)c1ccc(-c2ccc(Cl)cc2Cl)o1`, the Potency result was “inactive”.
For `Cc1ccc(-c2noc(CC(c3ccccc3)c3ccccc3)n2)cc1`, the Potency entry is “inactive”.
Consider `CC1(C)N=C(N)NC(Nc2ccc(Cl)cc2)=N1`, for which the Potency result is “inactive”.
The same measure for `NC(=O)c1c(NC(=O)c2ccccc2)sc2c1CCCC2`: 18.4 µM (active); for `CSCCNC(=O)c1ccc2nc(Cc3ccccc3F)oc2c1`: “inactive”.
The same measure for `O=C(COC(=O)COc1cccc(F)c1)NCC1CCCCC1`: “inactive”; for `O=C(CCc1ccccc1Cl)Nc1ccc(S(=O)(=O)Nc2nccs2)cc1`: “inactive”.
With `CC(C)N(C(=O)c1ccc(-c2ccccc2F)cc1)C(C)C`, the Potency entry was “inactive”.
Turning to `Cc1c(C(=O)N2CCCc3ccccc32)oc2ccccc12`, the Potency entry was “inactive”.
The same measure for `NS(=O)(=O)c1ccc(CCNC(=O)c2ccc(Cl)c(S(=O)(=O)N3CCCCCC3)c2)cc1`: “inactive”; for `O=C(/C=C/c1ccccc1[N+](=O)[O-])NCC1CCCO1` (configuration not stated): “inactive”; for `Cc1cccc(NC(=S)N2CCCC(c3nc4ccccc4[nH]3)C2)c1` (configuration not stated): 1.03 µM (active).
The same measure for `Cc1ccccc1C(=O)Nc1ccccc1NC(=O)c1ccccc1C`: “inactive”.
The same measure for `CCCCN1CC(CO)Oc2cccc(F)c2S1(=O)=O` (configuration not stated): “inactive”.
As to `COc1ccc(/C=C2/CCCc3ccccc3C2=O)cc1`, the Potency was 1.64 µM (active).
The same measure for `O=C(O)CCCC(=O)Nc1ccccc1-n1ccnc1`: “inactive”; for `CC(C)Cn1cnc2c(SCc3ccc(Cl)cc3)nc(N)nc21`: “inactive”; for `CCCCn1nc(C(=O)Nc2cccc(C(=O)NC3CC3)c2)c2ccccc2c1=O`: “inactive”.
Regarding `O=C(CP(=O)(c1ccccc1)c1ccccc1)N1CCOCC1`, the Potency entry is “inactive”.
The same measure for `COc1ccc2nc(Nc3nc(-c4cc5ccccc5oc4=O)cs3)sc2c1`: 5.8 µM (active).
For the compound `COc1ccc(CCc2nc(-c3cccs3)no2)cc1`, the Potency entry was “inactive”.
On to `Cn1c(CO)cnc1SCc1ccccc1`, for which the Potency entry is “inactive”.
The same measure for `O=C(Nc1cc(S(=O)(=O)N2CCCCC2)ccc1Cl)C1COc2ccccc2O1` (configuration not stated): “inactive”.
For the compound `Cc1cccc(C)c1NC(=O)C(c1ccccc1)N1CC(=O)Nc2ccccc21` (configuration not stated), the Potency result was “inactive”.
With `O=C(CN1C(=O)c2ccccc2C1=O)NCc1ccc(C(=O)O)cc1`, the Potency result is “inactive”.
Turning to `CC(CC(=O)Nc1ccccc1)n1ccnc1` (configuration not stated), the Potency was 0.92 µM (active).
In the case of `CCCn1c(N)c(C(=O)CSc2nnc3n2CCCCC3)c(=O)[nH]c1=O`, the Potency entry was “inactive”.
For `COc1ccc(-n2c(=S)[nH]c3sc4c(c3c2=O)CCc2ccccc2-4)cc1`, the Potency entry is “inactive”.
The same measure for `CC(C)(C)OC(=O)N/N=C/c1cn(-c2ccccc2)nc1-c1cccnc1`: “inactive”.
The same measure for `C[C@@H]1ON(C)[C@H]2C[C@H]3c4cc(N5CCN(C)CC5)ccc4CCN3C(=O)[C@@H]12`: “inactive”; for `COc1ccccc1Cc1nc(-c2ccc(C)cc2)no1`: 5.8 µM (active).
The same measure for `COc1ccc(NC(=O)c2cccc(NC(=O)c3ccco3)c2)c(OC)c1`: “inactive”; for `COc1ccc2nc(N3C(=O)C(O)=C(C(=O)c4ccco4)C3c3ccco3)sc2c1` (configuration not stated): “inactive”; for `O=C(N/N=C/c1ccc([N+](=O)[O-])cc1)c1c[nH]c2ccccc12`: “inactive”.
Take `CC[C@]1(C(=O)OC)[C@H]2C(=O)N(C)C(=O)[C@H]2[C@H]2CN(C)C(=NCc3ccccc3)N21`: the Potency result was “inactive”.
The same measure for `CCN(CC)C(=O)N(CC)Cc1ccccc1`: “inactive”; for `COc1cc(NC(=O)c2[nH]cnc2C(N)=O)cc(C(=O)Nc2cccc(C(F)(F)F)c2)c1`: 7.31 µM (active); for `O=C1COc2ccc(C(=O)COC(=O)c3ccccc3Cl)cc2N1`: “inactive”.
The same measure for `CC(C)Oc1ccc(CC(=O)NNC(=S)Nc2ccc(Br)cc2)cc1`: 16.4 µM (active); for `Cc1ccc2cc(/C=N/NC(=O)[C@@H]3CCCN3)c(Cl)nc2c1`: “inactive”; for `O=C(c1cccc(S(=O)(=O)N2CCCCCC2)c1)N1CCN(Cc2ccccc2)CC1`: “inactive”.
As to `O=C1CN(C(=O)COC(=O)/C=C/c2ccc(F)cc2)c2ccccc2N1`, the Potency entry was “inactive”.
On to `O=S(=O)(c1ccc(SCc2ccccc2)nc1)N1CCCCCC1`, for which the Potency result was “inactive”.
On to `CN(CC(=O)Nc1ccc(F)cc1)C(=O)c1ccc(-c2ccc(Cl)cc2)o1`, for which the Potency entry is “inactive”.
As to `COc1cccc(NC(=O)CN(C)C(=O)/C=C/c2cn(-c3ccccc3)nc2-c2cccs2)c1`, the Potency entry is “inactive”.
As for `COc1ccccc1NC(=O)COC(=O)CNC(=O)C1CCCCC1`, the Potency result was “inactive”.
The same measure for `CSc1nc2ccccc2c(=O)n1Cc1ccc(F)cc1`: “inactive”.
For `COc1cc(OC)cc(C(=O)N[C@H](C(=O)NNC(=O)c2ccc(Br)cc2)C(C)C)c1`, the Potency result was “inactive”.
For the compound `COC(C[C@H](O)CC(=O)[C@@H](C)OCc1ccccc1)OC`, the Potency entry was “inactive”.
Regarding `COC(=O)C1CCN(C(=O)COC(=O)c2cc(S(=O)(=O)N3CCOCC3)ccc2C)CC1`, the Potency entry is “inactive”.
The same measure for `O=S(=O)(O)c1cc2onnc2c2ccccc12`: “inactive”.
